About 1,500 (0.42%) of roughly 360,000 compounds were called active. The full list was thinned out, with actives kept by preference. A number with no mark means an inactive call. Rule as the data show it: active = inhibition above about 8.5%; inactive = the rest.
The compounds below were run on HIV-1 gp120 / PG9 antibody interaction (assay: binders of HIV-1 gp120 antibody PG9, primary screen, biochemical, TR-FRET (AID 624416)). Details: TR-FRET gp120-PG9 antibody binding; at 6.7 µM; active compounds read high.
`Cc1cc2c3ccccc3[nH]c(=O)n2n1` showed an inhibition of 0.66%. In the case of `CCc1c(-c2ccccc2)nc(N)c(C#N)c1-c1cccs1`, the inhibition is reported as -2.39%. Work on `COC(=O)C1=C(C)N(Cc2cccc(C(F)(F)F)c2)C(=NCc2ccccc2)NC1c1ccccc1C(F)(F)F` (stereo not given) yielded an inhibition of 0.63%. With `Nc1ccc(-c2nnc(-c3ccc(-c4ccccc4)cc3)o2)cc1` the inhibition was 9.48% (active). Work on `CC(=O)N1C[C@@H](CO)[C@@H](N(C)C(=O)C(C)(C)C)C[C@H]1c1ccccc1Br` yielded an inhibition of 0.03%. Compound `Cc1ccc(C(=O)NCC(=O)OCc2nnc(-c3ccccc3)o2)cc1` has an inhibition of 1.54%. In the case of `C#CC(C)(C)NC(=O)c1cnc(-c2ccccc2)nc1-c1ccccc1`, the inhibition is reported as -1.56%. Compound `COC(=O)c1ccc(NC(=S)NN2CCOCC2)cc1` has an inhibition of -2.64%. With `COc1ccccc1C(=O)N1O[C@]23C=C[C@]14C[C@@H](O)CC[C@]4(C)C2CC[C@]1(C)[C@@H]([C@H](C)/C=C/[C@H](C)C(C)C)CC[C@H]13` (stereo not given in full) the inhibition was 0.64%. `CSc1nnc(SCc2nc3sc(C(=O)O)c(C)c3c(=O)[nH]2)s1` showed an inhibition of -1.42%. `COCCCNC(=O)C[C@H]1C[C@@]2(C(=O)OC)C(=C[C@H](C(C)(C)C)O[C@@H]2C)N(Cc2ccc3c(c2)OCO3)C1=O` gave an inhibition of 0.35%. In the case of `O=C(N=C1SC2CS(=O)(=O)CC2N1Cc1ccccc1)c1ccccc1` (stereo not given), the inhibition is reported as 34% (active). For `CC(=O)c1sc(NC(=O)CCCOc2ccccc2C)nc1C`, the inhibition was 12% (active). Compound `O=C(NCc1ccccc1)[C@H]1CCCN1C(=O)[C@H]1CCCN1C(=O)N1CCOCC1` has an inhibition of -0.88%. `CCOc1cc(NC(=O)c2ccccc2C(=O)O)c(OCC)cc1NC(=O)c1ccccc1F` was tested, and the inhibition was -7.45%. Work on `CC[C@H](NC(=O)[C@H](Cc1ccccc1)NC(=O)[C@H]1O[C@@H](n2cnc3c(=O)[nH]c(N)nc32)[C@H](O)[C@@H]1O)c1ccccc1` yielded an inhibition of 1.17%. Work on `O=C(COC(=O)Cn1cnc2ccccc21)Nc1cccc2c1C(=O)c1ccccc1C2=O` yielded an inhibition of -1.23%. With `Cc1c(C)n2c(SCC(=O)N3CCCC3)nnc2[nH]c1=O` the inhibition was -1.7%. `Cc1noc(C)c1NC(=O)Nc1ccc2c(c1)C(=O)N([C@H](C)CO)C[C@H](C)[C@H](CN(C)Cc1ccncc1)OCCCC[C@@H](C)O2` showed an inhibition of 0.19%. For `CC(=O)Nc1ccc(C(=O)CSc2nc3ccc(C)cc3[nH]2)cc1`, the inhibition was -0.81%. Work on `Cn1c(SCC(=O)Nc2ccc(Br)cc2F)nnc1-c1ccco1` yielded an inhibition of 2.43%. For `O=C(NCc1ccccc1)[C@@H]1CCCN1C(=O)[C@@H](NS(=O)(=O)c1ccc(F)cc1F)C1CCCCC1`, the inhibition was -0.43%. For `COC(=O)C1=C(C)N(Cc2ccccc2C(F)(F)F)C(=NCc2ccc(OC)cc2)NC1c1cccc(C(F)(F)F)c1` (stereo not given), the inhibition was 24.9% (active). With `COc1cccc(CNC(=O)c2cccnc2Sc2ccc(Cl)cc2)c1` the inhibition was 14.9% (active). `CCOC(=O)N1CCN(C(=O)C[C@H]2C[C@@]3(C(=O)OC)C(=C[C@H](C4CCCC4)O[C@@H]3C)N(Cc3ccccc3)C2=O)CC1` gave an inhibition of -1.34%.
